From PubChem BioAssay (NCATS)
Results filed as inconclusive are left out. Calls of active or inactive are those of the source. Calls come from the whole dose curve; as a rule, active = well fitted curve in the direction sought with a large enough effect; inconclusive = small, poorly fitted or top-dose-only effect, or another doubt; inactive = no such curve, though single readings can be large; an effect the other way counts as inactive or inconclusive. Numbered stars: 1 amine (or outer) side, 2 acyl side, 3 side chain; on linkers, the order of the positions; unused ones are H or OH. Square brackets hold non-standard residues; d marks the D form. Peptide text beside a SMILES is read from it. X1 = CCCCCCCCCC(=O)[C@H](C(=O)[*:2])[C@@H]1CNC(=O)[C@@H](N[*:1])CS1

How the values were obtained:
[1] = OV-KATE Cancer Cell Toxicity qHTS against the NCATS CANVASS Library (AID 1347345)
How it was run: (§1)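 In this cytotoxicity screen, 1000 cells per well rested 4 hours, then received compound (11 concentrations) for a 72-hour incubation; an ATP-dependent luminescent signal (CellTiter-Glo) was the endpoint.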

[2] = HPAF-II Cancer Cell Toxicity qHTS against the NCATS CANVASS Library (AID 1347346); note: series mostly up to about 38 µM; nearly all actives have a fitted effect of over 55% in size
How it was run: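 Using 1000 HPAF-II cells per well, we titrated compounds over 11 concentrations for 72 h at 37 degrees C/5% CO2, with bortezomib as control. Cell survival was quantified by CellTiter-Glo luminescence.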

[3] = OV-SAHO Cancer Cell Toxicity qHTS against the NCATS CANVASS Library (AID 1347348); note: series mostly up to about 38 µM; nearly all actives have a fitted effect of over 55% in size
How it was run: as §1

[4] = U-118MG Cancer Cell Toxicity qHTS against the NCATS CANVASS Library (AID 1347351)
How it was run: as §1

[5] = HPAF-II 24hr Apoptosis Induction qHTS against the NCATS CANVASS Library (AID 1347356)
How it was run: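 Using an 11-point qHTS format, HPAF-II cells in DMEM/10% FBS received compounds for 24 h; doxorubicin titration as control. Caspase-3/7 activity quantified by DEVD-luciferase luminescence.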

[6] = HPAF-II 12hr Apoptosis Induction qHTS against the NCATS CANVASS Library (AID 1347358)
How it was run: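 Twelve-hour compound exposure of HPAF-II cells in DMEM with 10% FBS, then luminescent Caspase-Glo 3/7 detection after 15 min at room temperature; doxorubicin control.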

[7] = HEK293 24hr Apoptosis Induction qHTS against the NCATS CANVASS Library (AID 1347359)
How it was run: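 Caspase-3/7 activation measured as luminescence from the DEVD-based Caspase-Glo reagent, 15 min at room temperature, following 24-hour compound treatment of HEK293 cells.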

[8] = HPAF-II 18hr Apoptosis Induction qHTS against the NCATS CANVASS Library (AID 1347360)
How it was run: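 HPAF-II cells at 500/well were exposed for 18 h at 37 C to an 11-point compound series. Caspase-3/7 activity was read by Caspase-Glo luminescence after 15 min at RT.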

[9] = molecular target: Luciferin 4-monooxygenase (Photinus pyralis) (UniProt P08659); assay: Firefly luciferase counterscreen qHTS: Assay Interference Panel against the NCATS CANVASS Library (AID 1347363); note: series mostly up to about 57 µM
How it was run: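 Luminescence inhibition readout: compounds (11-point qHTS) sat 15 min at room temperature with substrate mix (0.013 mM luciferin and ATP), then firefly luciferase was added and signal read 5 min later.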

[10] = qHTS for ATAD5 Agonist screened against the NCATS CANVASS Library (AID 1347367);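 note: luciferase reporter driven by ATAD5 which rises upon DNA damage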
How it was run: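 Luciferase reporter under ATAD5 control, stably integrated in HEK293T cells (2000/well). Compounds (11 points) incubated 16 h at 37C; viability read first by CellTiter-Fluor, then luminescence reporting ATAD5 activation. MMS positive control.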

[11] = MCF7 Cancer Cell Toxicity qHTS against the NCATS CANVASS Library (AID 1347369)
How it was run: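 MCF7 cells (500/well) were exposed 72 h at 37 °C to compounds in an 11-point series. Viability was read as ATP content by CellTiterGlo luminescence.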

[12] = qHTS for ATAD5 Antagonist screened against the NCATS CANVASS Library (AID 1347370);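 note: HEK293T cells carrying an ATAD5 luciferase reporter co-treated with 10 µM 5-fluorouridine; series mostly up to about 46 µM; nearly all actives have a fitted effect of over 65% in size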
How it was run: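 HEK293T-ATAD5 luc reporter, 2000 cells/well; 5hr attach; cpd + 10 uM 5-FUrd; 16hr 37C, 5% CO2. Readouts: CellTiter-Fluor fluorescence (1hr), then Amplite luciferase luminescence (30min RT).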

[13] = J3T Cancer Cell Toxicity qHTS against the NCATS CANVASS Library (AID 1347371)
How it was run: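 ATP-based cytotoxicity in canine J3T cells: 72 hr exposure at 37C, 11-point titration, CellTiterGlo luminescent detection.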

[14] = molecular target: Nuclear receptor subfamily 1 group I member 3 (Homo sapiens) (UniProt Q14994); assay: qHTS for Constitutive Androstane Receptor (CAR) Agonist screened against the NCATS CANVASS Library (AID 1347373);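 note: every well also contained 1.5 µM PK11195 alongside the test compound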
How it was run: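 In an 11-point concentration series, compounds were incubated 24hr with HepG2 cells carrying hCAR and a CYP2B6-2.2kb reporter, with PK11195 at 1.5uM final. A CellTiter-Fluor viability read preceded the ONE-Glo luminescence read.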

[15] = 10-beta competent E. coli microbial cell viability qHTS against the NCATS CANVASS Library (AID 1347376); note: series mostly up to about 46 µM
How it was run: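 Overnight 37C exposure of 10-beta E. coli (0.2 OD) to an 11-point concentration series; ATP-based luminescence after 20 min room-temperature reagent incubation; daunomycin as control.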

[16] = qHTS for H2AX Agonists against the NCATS CANVASS Library (AID 1347378)
How it was run: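 CHO-K1 cells (1000/well, overnight at 37C) exposed to compounds at several concentrations for 3 hr at 37C, 0.76% DMSO final. Lysates read by TR-FRET (phospho-H2AX S139 Eu-cryptate antibody / H2AX-d2 antibody) after 24 hr at room temperature; 665/615 nm ratio.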

[17] = qHTS for Inflammasome Signaling Inhibitors: IL-1-beta AlphaLISA screen against the NCATS CANVASS Library (AID 1347379);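 note: human THP-1 cells primed with LPS then triggered with ATP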
How it was run: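 THP-1, 1 hr compound pre-incubation, then LPS 250 ng/mL + ATP 1.25 mM (final); 16 hr total with compound; IL-1B AlphaLISA, ex 680/em 615 nm; 11-point qHTS, up to 57.5 uM final.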

[18] = Cytotoxicity qHTS for assessment of Hepg2 cells membrane integrity screened against the NCATS CANVASS Library (AID 1347387)
How it was run: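 Membrane damage in HepG2 monolayers was estimated from released LDH, measured with CytoTox-ONE (ex 560/em 590 nm), after 5 hr treatment across 0.59 nM - 46 uM final.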

[19] = Vero-766 cells viability qHTS against the NCATS CANVASS Library: Counterscreen for Zika virus inhibition assay (AID 1347394); note: series mostly up to about 46 µM; nearly all actives have a fitted effect of over 60% in size
How it was run: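 Vero 766 cells (1000/well), without Zika virus, were exposed to compounds for 72 h at 37C. Viability was measured by CellTiter Glo luminescence. Media-only wells served as 100% inhibition.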

[20] = Viability qHTS for inhibitors of the SERCaMP assay screened against the NCATS CANVASS Library (AID 1347400); note: series mostly up to about 92 µM; nearly all actives have a fitted effect of over 70% in size
How it was run: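 Measures loss of viability in SERCaMP reporter SH-SY5Y cells treated for 48 h with compounds; luminescent ATP detection by CellTiter-Glo.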

Measured: Potency

Chain of Luciferin 4-monooxygenase (Photinus pyralis) (P08659 whole entry, looked up): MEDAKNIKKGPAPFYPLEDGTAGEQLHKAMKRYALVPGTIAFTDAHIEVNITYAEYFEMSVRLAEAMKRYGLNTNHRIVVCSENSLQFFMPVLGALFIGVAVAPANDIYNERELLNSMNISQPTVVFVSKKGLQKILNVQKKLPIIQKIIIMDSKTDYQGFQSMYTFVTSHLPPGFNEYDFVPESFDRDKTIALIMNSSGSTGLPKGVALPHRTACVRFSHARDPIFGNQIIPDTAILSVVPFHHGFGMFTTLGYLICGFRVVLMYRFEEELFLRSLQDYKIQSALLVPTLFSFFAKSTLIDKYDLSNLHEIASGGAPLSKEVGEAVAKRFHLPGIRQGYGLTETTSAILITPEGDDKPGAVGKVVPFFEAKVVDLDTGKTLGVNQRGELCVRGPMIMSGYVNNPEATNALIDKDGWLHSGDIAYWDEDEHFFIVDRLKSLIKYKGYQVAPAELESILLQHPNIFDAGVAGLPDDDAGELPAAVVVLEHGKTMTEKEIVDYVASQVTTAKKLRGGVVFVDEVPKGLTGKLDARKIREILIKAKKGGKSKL
Chain of Nuclear receptor subfamily 1 group I member 3 (Homo sapiens) (Q14994 whole entry, looked up): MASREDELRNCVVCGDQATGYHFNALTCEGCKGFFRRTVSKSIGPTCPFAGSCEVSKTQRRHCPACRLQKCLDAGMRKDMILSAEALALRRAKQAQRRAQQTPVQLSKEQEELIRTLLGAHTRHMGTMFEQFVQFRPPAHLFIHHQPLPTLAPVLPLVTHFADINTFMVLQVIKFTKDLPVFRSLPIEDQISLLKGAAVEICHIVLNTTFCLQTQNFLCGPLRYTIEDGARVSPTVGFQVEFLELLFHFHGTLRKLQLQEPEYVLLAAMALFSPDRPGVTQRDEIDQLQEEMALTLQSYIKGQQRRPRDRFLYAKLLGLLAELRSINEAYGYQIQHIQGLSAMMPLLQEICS

CCCCCCCCCC(=O)[C@@H]1C(=O)N[C@@H](CC(C)C)C(=O)N[C@H](C)C(=O)N2CCC[C@H]2C(=O)N[C@@H](C(C)C)C(=O)N[C@H]2CS[C@H]1CNC2=O (cyclo(L[dA]PV[X1]))
inactive: all assays above

C/C(=C\[C@H](C)C(=O)CCCC1CC(=O)NC(=O)C1)C(O)[C@@H](C)[C@H](O)C/C=C/CC/C=C/C(=O)O (some centres undefined)
inactive: all assays above

CC1(C)[C@H](Br)CC[C@]23C[C@]4(C)C(=O)CC12C[C@H]34
not listed: [14]
inactive: all other assays above

C=C(C)[C@@H]1CC[C@]2(C)CC[C@]3(C)[C@H](CC[C@@H]4[C@@]5(C)CC[C@H](O)C(C)(C)[C@@H]5CC[C@]43C)[C@@H]12
inactive: all assays above

Cc1cc(O)cc2oc(C[C@H](C)O)cc(=O)c12
inactive: all assays above
